Measured values published in PubChem BioAssay (EPA / NIEHS).
Active and inactive are the calls of the source. How the source made its calls: active means hit-call score of the fitted dose curve at least 0.9, where 1 is the maximum; inactive means score below 0.9.

Columns and labels:
[1] = read-out: Monocyte Chemoattractant Protein-1 (MCP1), CCL2 (gene 6347); assay: BSK_CASM3C_MCP1: BioMAP Diversity Plus: CASM3C Assay for Monocyte Chemoattractant Protein-1 (MCP1) Biomarker Activity (AID 2283046); settings: primary human coronary artery smooth muscle cells; actives raise or lower the signal;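 further: MCP-1 level quantified by ELISA 24 h after dosing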
[2] = BSK_CASM3C_Proliferation: Cell Proliferation Assessment in the BioMAP Diversity Plus: CASM3C Assay (AID 2283047); settings: primary human coronary artery smooth muscle cells;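 further: sulforhodamine B total protein stain as relative cell number at 560 nm; sub-confluent cells exposed 48 h before staining; fitted both ways against DMSO so gain or loss of cell number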
[3] = read-out: Monokine induced gamma interferon (MIG), CXCL9 (gene 4283); assay: BSK_CASM3C_MIG: BioMAP Diversity Plus: CASM3C Assay for Monokine induced gamma interferon (MIG) Biomarker Activity (AID 2283048); settings: primary human coronary artery smooth muscle cells; actives raise or lower the signal;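 further: MIG protein level measured by ELISA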
[4] = read-out: serum amyloid A (SAA), SAA1 (gene 6288); assay: BSK_CASM3C_SAA: BioMAP Diversity Plus: CASM3C Assay for serum amyloid A (SAA) Biomarker Activity (AID 2283049); settings: primary human coronary artery smooth muscle cells; actives raise or lower the signal;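 further: SAA protein level quantified by ELISA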
[5] = BSK_CASM3C_SRB: Viability Assessment in the BioMAP Diversity Plus: CASM3C Assay (AID 2283050); settings: primary human coronary artery smooth muscle cells;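 further: total protein by SRB staining as cytotoxicity measure in parallel cultures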
[6] = read-out: Thrombomodulin, THBD (gene 7056); assay: BSK_CASM3C_Thrombomodulin: BioMAP Diversity Plus: CASM3C Assay for Thrombomodulin Biomarker Activity (AID 2283051); settings: primary human coronary artery smooth muscle cells; actives raise or lower the signal;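 further: thrombomodulin protein level measured by ELISA 24 h after dosing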
[7] = read-out: Tissue Factor, F3 (gene 2152); assay: BSK_CASM3C_TissueFactor: BioMAP Diversity Plus: CASM3C Assay for Tissue Factor Biomarker Activity (AID 2283052); settings: primary human coronary artery smooth muscle cells; actives raise or lower the signal;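 further: cell surface tissue factor protein level read by ELISA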
[8] = read-out: Urokinase-type plasminogen activator receptor (uPAR), PLAUR (gene 5329); assay: BSK_CASM3C_uPAR: BioMAP Diversity Plus: CASM3C Assay for Urokinase-type plasminogen activator receptor (uPAR) Biomarker Activity (AID 2283054); settings: primary human coronary artery smooth muscle cells; actives raise or lower the signal;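 further: cell-surface uPAR protein level quantified by ELISA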
[9] = read-out: Vascular cell adhesion molecule 1 (VCAM1), VCAM1 (gene 7412); assay: BSK_CASM3C_VCAM1: BioMAP Diversity Plus: CASM3C Assay for Vascular cell adhesion molecule 1 (VCAM1) Biomarker Activity (AID 2283055); settings: primary human coronary artery smooth muscle cells; actives raise or lower the signal;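 further: VCAM-1 protein level quantified by ELISA on the cells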
[10] = read-out: Collagen III, COL3A1 (gene 1281); assay: BSK_hDFCGF_CollagenIII: BioMAP Diversity Plus: hDFCGF Assay for Collagen III Biomarker Activity (AID 2283056); settings: primary human foreskin fibroblasts; actives raise or lower the signal
In short: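 ELISA readout of Collagen III in human dermal (foreskin) fibroblasts, taken 24 h post-treatment. Gain or loss relative to DMSO vehicle fitted in both directions.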

[11] = read-out: Epidermal growth factor receptor (EGFR), EGFR (gene 1956); assay: BSK_hDFCGF_EGFR: BioMAP Diversity Plus: hDFCGF Assay for Epidermal growth factor receptor (EGFR) Biomarker Activity (AID 2283057); settings: primary human foreskin fibroblasts; actives raise or lower the signal
In short: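 Primary human foreskin fibroblasts were exposed to compound for 24 h, after which cell-surface EGFR was quantified by ELISA. Activity was fitted bidirectionally against the DMSO negative control as baseline.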

[12] = read-out: Interleukin-8 (IL8), CXCL8 (gene 3576); assay: BSK_hDFCGF_IL8: BioMAP Diversity Plus: hDFCGF Assay for Interleukin-8 (IL8) Biomarker Activity (AID 2283058); settings: primary human foreskin fibroblasts; actives raise or lower the signal
In short: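 IL-8 levels read by ELISA at 24 hours after dosing human skin fibroblast cultures. Parallel SRB staining assessed overt cytotoxicity, and gain or loss of signal was fitted against DMSO control.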

[13] = BSK_hDFCGF_Proliferation: Cell Proliferation Assessment in the BioMAP Diversity Plus: hDFCGF Assay (AID 2283059); settings: primary human foreskin fibroblasts;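 further: curves fitted for both rise and fall of signal versus DMSO baseline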
In short: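 Sub-confluent human foreskin fibroblast cultures receive test chemical […]. Relative cell number is quantified by sulforhodamine B staining (0.1%, after 10% TCA fixation) at 560 nm, with bidirectional fitting referenced to DMSO.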

[14] = read-out: Macrophage colony-stimulating factor (MCSF), CSF1 (gene 1435); assay: BSK_hDFCGF_MCSF: BioMAP Diversity Plus: hDFCGF Assay for Macrophage colony-stimulating factor (MCSF) Biomarker Activity (AID 2283060); settings: primary human foreskin fibroblasts; actives raise or lower the signal
In short: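 M-CSF levels read by ELISA at 24 h post-dosing in human skin fibroblasts. Parallel cultures stained with SRB assessed cytotoxicity at the same time point; response fitted in both directions against the DMSO baseline.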

[15] = BSK_hDFCGF_SRB: Viability Assessment in the BioMAP Diversity Plus: hDFCGF Assay (AID 2283061); settings: primary human foreskin fibroblasts;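 further: cells exposed to compound for 24 h before the read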
In short: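 Viability was read as total protein: after 10% TCA fixation, wells were stained with 0.1% sulforhodamine B and read at 560 nm. Primary human foreskin fibroblasts were dosed for 24 h, with bidirectional fitting versus DMSO.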

[16] = read-out: TIMP metallopeptidase inhibitor 1 (TIMP1), TIMP1 (gene 7076); assay: BSK_hDFCGF_TIMP1: BioMAP Diversity Plus: hDFCGF Assay for TIMP metallopeptidase inhibitor 1 (TIMP1) Biomarker Activity (AID 2283062); settings: primary human foreskin fibroblasts; actives raise or lower the signal
In short: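 TIMP-1 measured by ELISA 24 h after chemical dosing of primary human skin fibroblasts, with gain or loss fitted relative to DMSO. Parallel SRB staining (560 nm) monitored overt cytotoxicity.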

[17] = read-out: Monokine induced gamma interferon (MIG), CXCL9 (gene 4283); assay: BSK_hDFCGF_MIG: BioMAP Diversity Plus: hDFCGF Assay for Monokine induced gamma interferon (MIG) Biomarker Activity (AID 2283063); settings: primary human foreskin fibroblasts; actives raise or lower the signal
In short: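 Human primary foreskin fibroblasts in the hDFCGF system, exposed to test chemical for 24 h; MIG measured by ELISA. Bidirectional curve fitting against DMSO negative control as activity baseline.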

[18] = read-out: Matrix Metallopeptidase 1 (MMP1), MMP1 (gene 4312); assay: BSK_hDFCGF_MMP1: BioMAP Diversity Plus: hDFCGF Assay for Matrix Metallopeptidase 1 (MMP1) Biomarker Activity (AID 2283064); settings: primary human foreskin fibroblasts; actives raise or lower the signal
In short: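 hDFCGF primary fibroblasts (human foreskin); chemical added; 24 h; MMP1 by ELISA; bidirectional fit vs DMSO.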

[19] = read-out: Vascular cell adhesion molecule 1 (VCAM1), VCAM1 (gene 7412); assay: BSK_hDFCGF_VCAM1: BioMAP Diversity Plus: hDFCGF Assay for Vascular cell adhesion molecule 1 (VCAM1) Biomarker Activity (AID 2283065); settings: primary human foreskin fibroblasts; actives raise or lower the signal;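 on AC50: VCAM-1 protein level quantified by ELISA after 24 h chemical exposure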
In short: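 ELISA readout of VCAM-1 on human dermal fibroblast primary cultures, 24 h after chemical exposure. Gain or loss of signal fitted in both directions against DMSO baseline.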

[20] = read-out: Interferon-gamma inducible Protein 10 (IP10), CXCL10 (gene 3627); assay: BSK_hDFCGF_IP10: BioMAP Diversity Plus: hDFCGF Assay for Interferon-gamma inducible Protein 10 (IP10) Biomarker Activity (AID 2283053); settings: primary human foreskin fibroblasts; actives raise or lower the signal
In short: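 Human foreskin fibroblast primary cells (hDFCGF system) were dosed with chemical and assayed at 24 h; IP-10 measured by ELISA. Activity fitted bidirectionally relative to DMSO negative control as baseline.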

Measured: AC50

CC(C)=CCC/C(C)=C/CO
not listed: [20]
inactive: all other assays above

C=CC(=C)CCC=C(C)C
not listed: [20]
inactive: all other assays above

On1ccccc1=S
active: [1] 32.1 µM | [2] 6.45 µM | [5] 26.8 µM | [6] 0.878 µM | [8] 25.6 µM | [10] 1.41 µM | [12] 0.791 µM | [13] 0.148 µM | [14] 0.892 µM | [15] 1.74 µM | [16] 1.4 µM | [17] 0.204 µM | [18] 1.35 µM | [19] 0.479 µM
inactive: [3] | [4] | [7] | [9] | [11]

CC(C)(O)c1coc(S(=O)(=O)NC(=O)Nc2c3c(cc4c2CCC4)CCC3)c1
not listed: [14]
inactive: all other assays above

CCNc1ccccc1
not listed: [20]
inactive: all other assays above

O=C1CCC(N2C(=O)c3ccccc3C2=O)C(=O)N1 (stereo not given)
not listed: [14]
inactive: all other assays above

CCCCCCCCO
not listed: [20]
inactive: all other assays above

Oc1ccc2c(c1)-c1ccccc1C2
active: [2] 6.61 µM | [13] 29.8 µM
not listed: [14] | [20]
inactive: all other assays above

O=P(OC(CCl)CCl)(OC(CCl)CCl)OC(CCl)CCl
active: [2] 20 µM | [6] 15.7 µM | [10] 12 µM | [13] 16.2 µM
not listed: [20]
inactive: all other assays above

CC1(C)C(=O)N(Br)C(=O)N1Br
not listed: [20]
inactive: all other assays above

O=C(OC[C@H]1O[C@@H](OC(=O)c2cc(O)c(O)c(OC(=O)c3cc(O)c(O)c(O)c3)c2)[C@H](OC(=O)c2cc(O)c(O)c(OC(=O)c3cc(O)c(O)c(O)c3)c2)[C@@H](OC(=O)c2cc(O)c(O)c(OC(=O)c3cc(O)c(O)c(O)c3)c2)[C@@H]1OC(=O)c1cc(O)c(O)c(OC(=O)c2cc(O)c(O)c(O)c2)c1)c1cc(O)c(O)c(OC(=O)c2cc(O)c(O)c(O)c2)c1
active: [1] 6.1 µM | [2] 10 µM | [13] 3.77 µM | [14] 1.21 µM | [17] 2.12 µM | [18] 1.86 µM | [19] 3.31 µM
not listed: [10] | [20]
inactive: all other assays above

O=c1n(CC2CO2)c(=O)n(CC2CO2)c(=O)n1CC1CO1 (stereo not given)
active: [2] 1.85 µM | [9] 18.6 µM | [10] 6.71 µM | [11] 30.7 µM | [13] 4.36 µM | [14] 20 µM | [17] 15.5 µM | [19] 11.6 µM
not listed: [18] | [20]
inactive: all other assays above

Cn1c(=O)c2c(ncn2C)n(C)c1=O
not listed: [11] | [14] | [20]
inactive: all other assays above

CC(C)CCO
active: [13] 17.2 µM
not listed: [14] | [20]
inactive: all other assays above

CC(C)=CCCC(C)CCO (stereo not given)
active: [13] 26.4 µM
not listed: [20]
inactive: all other assays above

CCCCCCCCCCCCc1ccccc1
not listed: [20]
inactive: all other assays above

CCCCCCCCCCCCCCCO
active: [2] 20 µM | [13] 20 µM
not listed: [20]
inactive: all other assays above

O=C(O)CCN(C1(C(=O)NO)CCCC1)S(=O)(=O)c1ccc(Oc2ccc(F)cc2)cc1
not listed: [14] | [20]
inactive: all other assays above
